# About 360 (7.7%) of roughly 4,700 compounds were called active. Not all results are given here. Values without a mark were called inactive.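 Rule for the calls: active = inhibition above a cutoff derived from the DMSO control wells (cut at about 30% in these data); inactive = the rest.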
# Experiment: AlphaScreen optical interference compounds, counter-screen for MITF inhibitor project, biochemical, triplicate (AID 1259376)
# Details: LysRS AlphaScreen counterscreen, signal interference, at 2.6 µM, stronger effect = higher value
row,Structure (SMILES),inhibition
1,COc1cccc(CN2CCN(CCCc3ccccc3)CC2CCO)c1 (configuration not stated),-5.46%
2,CS(=O)(=O)N1CCN(Cc2cccc(Cl)c2)CC1,-4.82%
3,COc1ccc(CN2CCN(Cc3cc(OC)ccc3OC)CC2)cc1,-1.01%
4,CCNc1nc(NCC)nc(C(=O)O)n1,77% (active)
5,COc1ccc(NC(=O)c2cc3n(n2)C(C(F)(F)F)CC(c2ccc(OC)c(OC)c2)N3)cc1OC (configuration not stated),-6.86%
6,O=C(O)CCCCC1SCC2NC(=O)NC21O (configuration not stated),98.9% (active)
7,COc1ccc(CN2CCN(C3CCC(C)CC3)CC2)c(OC)c1OC (configuration not stated),-12.1%
8,O=C(CNCc1ccc(F)cc1)Nc1ccc(N2CCCC2)cc1,25.2%
9,CCOc1ccc(OCCCCNCCO)cc1,15.9%
10,C=CCNCCOCCOc1cc(C)ccc1C(C)(C)C,15.9%
11,CC(NCCCN1CCOCC1)C(=O)Nc1ccccc1 (configuration not stated),12.1%
12,c1cc2c(cc1CNc1nc(Nc3ccc(N4CCOCC4)cc3)c3ncn(C4CCCCC4)c3n1)OCO2,-14.4%
13,c1cc2c(cc1CN1CCN(C3CCCCC3)CC1)OCO2,2.75%
14,C[C@@H](OCc1ccccc1)[C@@H]1NC(=O)[C@H]2CN(C(=O)Nc3cccc(F)c3)CCN2C1=O,1.57%
15,O=C(O)CCCCCNC(=O)/C(=C\c1ccco1)NC(=O)c1ccccc1,-2.96%
16,Cc1ccc(C(C)C)c(OCC#CCN2CCNCC2)c1,14.9%
17,OCCOCCN1CCN(Cc2ccc(Cl)cc2)CC1,3.33%
18,O=C(c1ccccc1)N1CCN(C2CCCC2)CC1,-2.61%
19,CN1CCN(CCC(=O)N/N=C/c2ccsc2)CC1,-5.86%
20,COC(=O)C1(C)NC(c2ccc(C)cc2)C2C(=O)N(c3ccc(F)cc3)C(=O)C21 (configuration not stated),11.6%
21,Cc1cc(OCCN2CCN(C)CC2)ccc1C(C)C,4.96%
22,CSc1ccc(CN2CCN(Cc3cccc(Oc4ccccc4)c3)CC2)cc1,6.5%
23,COC(=O)c1sc(NC(=O)c2ccccc2C)c(C#N)c1C,-2.84%
24,CCOc1ccc(CN2CCCN(C)CC2)cc1,0.42%
25,CCN1CCN(CCOCCOc2ccccc2OCc2ccccc2)CC1,9.59%
26,CN1CCC(N2CCN(c3ccccc3Cl)CC2)CC1,14.1%

row,Structure (SMILES),inhibition
1,COC(=O)CSc1nc(C2CC2)nc2ccccc12,9%
2,COc1ccc2c(c1)CC(C(=O)Nc1ccc(-c3cn[nH]c3)cc1OCc1ccccc1)CO2 (configuration not stated),22.5%
3,COc1ccc(C(=O)COC(=O)CNS(=O)(=O)/C=C/c2ccc(C)cc2)cc1OC,5.32%
4,COc1ccc(NC(=O)CN2CCN(C)CC2)c(OC)c1,13.8%
5,CC(=O)c1cccc(N2C(=O)c3cccnc3C2=O)c1,27.9%
6,Cc1nnc(N2CCC(Cc3ccccc3)CC2)c2ccccc12,6.39%
7,O=[N+]([O-])c1ccccc1CN1CCN(Cc2ccccc2C(F)(F)F)CC1,9.98%
8,CCc1ccc(NC(=O)CS(=O)CC(=O)NCCCc2ccccc2)cc1 (configuration not stated),-4.98%
9,CCSc1ccccc1C(=O)N1CCN(c2ccc(-c3ccccn3)nn2)CC1,101% (active)
10,Brc1cccc(CN2CCN(Cc3cccnc3)CC2)c1,-5.02%
11,O=S(=O)(c1ccc(F)cc1)N1CCN(Cc2ccccc2C(F)(F)F)CC1,12.8%
12,CN(C)CC(C)(C)CNCc1nnc(-c2ccccc2)o1,-0.68%
13,COc1cccc(C(=O)N2CCN(Cc3cc(OC)c(OC)cc3OC)CC2)c1,7.33%
14,CCOc1cccc(C2C(C(=O)OCCOc3ccccc3)=C(C)NC3=C2C(=O)CCC3)c1 (configuration not stated),14.4%
15,COc1ccc(COCC(O)CNCC(C)(C)CN(C)C)cc1OC (configuration not stated),3.11%
16,CCN1CCN(CCOCCOc2ccc([N+](=O)[O-])cc2)CC1,9.29%
17,COc1cc(CN(CCN(C)C)Cc2ccccc2)cc(OC)c1,2.44%
18,N#Cc1ccc(/C=N/NC(=O)c2cc([N+](=O)[O-])cc([N+](=O)[O-])c2)cc1,-2.55%
19,Cc1nc(NC2CC2)cc(-c2ccc(F)cc2)n1,14.2%
20,COc1ccc(OCCCC(=O)Oc2ccc(OC)cc2)cc1,3.96%
21,COc1ccc(CN2CCCC(C(=O)N3CCCCC3)C2)cc1 (configuration not stated),-1.29%
22,C=CCNC(=O)c1sc(=S)n(CC)c1N,-4.06%
23,COc1cc(CN2CCN(Cc3ccccc3Br)CC2)cc(OC)c1,9.78%
24,COc1cccc(CN2CCC(C(=O)NCCc3ccccc3)CC2)c1,13.6%
25,COc1ccc(OC)c(CN2CCN(Cc3ccccc3OC)CC2)c1,18.2%
26,c1ccc(-n2cc(CN3CCOCC3)c(-c3ccc4c(c3)OCCO4)n2)cc1,10%

row,Structure (SMILES),inhibition
1,O=C(Nc1ccc(-c2ccncc2)c(C(F)(F)F)c1)C1COc2ccccc2O1 (configuration not stated),5.92%
2,CCOc1cc(CN2CCN(Cc3ccccn3)CC2)ccc1OC,17.5%
3,CCCS(=O)(=O)N1CCN(Cc2ccccc2Br)CC1,13.6%
4,Cc1ccccc1NC(=O)NCCOc1cc(N2CCCC2)ncn1,13.1%
5,COc1ccc(CN2CCN(Cc3ccccc3C(F)(F)F)CC2)cc1OC,17.4%
6,COc1ccc(C(=O)N2CCN(Cc3ccccc3C(F)(F)F)CC2)cc1OC,20.4%
7,CC(C)c1ccc(C2/C(=C(/O)c3ccccc3)C(=O)C(=O)N2CCN(C)C)cc1 (configuration not stated),15.2%
8,COc1cccc(CN2CCN(Cc3ccc(C(F)(F)F)cc3)CC2)c1OC,-5.41%
9,COc1cccc(CN2CCN(C(=O)c3ccccc3F)CC2)c1,-7%
10,COc1cc(Nc2ncnc3c2nc(N2CCOCC2)n3C(C)C)cc(OC)c1OC,13.7%
11,CCN(Cc1ccccc1)Cc1ccc([N+](=O)[O-])cc1,-3.54%
12,O=C(c1ccc2c(c1)C(=O)N(Cc1cccnc1)C2=O)c1ccc2c(c1)C(=O)N(Cc1cccnc1)C2=O,24.6%
13,COc1ccc(CN2CCN(Cc3ccccc3C)CC2)c(OC)c1OC,-1.44%
14,COc1cccc(OC)c1C(=O)N1CCN(Cc2cccnc2)CC1,14.3%
15,CC1CCN(S(=O)(=O)c2ccc(Cl)c(C(=O)Nc3ccccc3[N+](=O)[O-])c2)CC1,14.3%
16,CC(=O)N1CCN(C(=O)c2ccc(N3CC4CC(C3)c3cccc(=O)n3C4)c(NC(=O)c3cccnc3)c2)CC1 (configuration not stated),-7.87%
17,CN(CCc1ccccn1)Cc1cccnc1,22.1%
18,COc1ccccc1CN1CC(C)OC(C)C1 (configuration not stated),3.15%
19,CC(C)CO/N=C1\C[C@@H](O)[C@@H](O)[C@@H]2[C@@H]3C(=O)N([C@@H](C)c4ccccc4)C(=O)[C@@H]3CC[C@@H]12,-1.34%
20,NS(=O)(=O)c1cccc(NC(=O)COc2ncnc3sc(-c4ccccc4)cc23)c1,20.8%
21,c1cncc(CCNc2ccc3ncc(-c4cc5ccccc5o4)n3n2)c1,6.63%
22,COc1cc(CN2CCN(Cc3ccc(OC)c(OC)c3)CC2)cc(OC)c1,1.7%
23,C=CCn1c(SCC(=O)Nc2nc3ccccc3s2)nc(O)cc1=O,-1.43%
24,Cc1cc(NC(=O)CNCCCN(C)C)no1,1.07%
25,Fc1ccc(CN2CCN(C3CCCC3)CC2)cc1,5.37%
26,O=C(CCC(=O)OCc1ccc(Cl)cc1)Nc1ccc([N+](=O)[O-])cc1,14.7%

row,Structure (SMILES),inhibition
1,COc1ccc(CN2CCN(Cc3cccc(Br)c3)CC2)c(OC)c1,22.2%
2,COc1cc(CN2CCN(Cc3ccccc3Cl)CC2)cc(OC)c1OC,13%
3,COc1ccc(CN2CCN(Cc3cccnc3)CC2)cc1OCc1ccccc1,10.3%
4,COc1ccc(C(CNCc2cc(=O)oc3cc4c(cc23)CCC4)N2CCOCC2)cc1 (configuration not stated),13%
5,COc1cccc(-c2ncnn2-c2sc3c(c2C#N)CCCCC3)c1,17.1%
6,CCCS(=O)(=O)N1CCN(Cc2cccc(Cl)c2)CC1,13.1%
7,CCN(CC)C(=O)C1CCCN(Cc2cccc(Cl)c2)C1 (configuration not stated),14.2%
8,COc1cc(CN2CCN(Cc3cccnc3)CC2)cc(OC)c1OC,18.8%
9,Cc1nc2sc(C(c3ccccc3Cl)N3CCC4(CC3)OCCO4)c(O)n2n1 (configuration not stated),13.3%
10,COc1cccc(OC)c1C(=O)N1CCN(Cc2ccccc2F)CC1,20.4%
11,Clc1ccc(CN2CCN(CC3CC=CCC3)CC2)cc1 (configuration not stated),1.68%
12,CCCn1c(C)cc(-c2csc(NC(=O)Cc3ccsc3)n2)c1C,12%
13,N#C/C(=C/c1ccc(-c2ccc3c(c2)C(=O)NC3=O)o1)C(=O)O,13.4%
14,COc1cccc(CN2CCN(C/C=C/c3ccccc3)CC2)c1OC,5.04%
15,O=[N+]([O-])c1ccc(OCc2nnc(SCCN3CCOCC3)n2-c2ccccc2)cc1,-4.47%
16,COc1cc(CN2CCN(Cc3ccco3)CC2)c([N+](=O)[O-])cc1OC,13%
17,Cc1cnc(NCc2ccc3c(c2)OCO3)nc1Nc1ccccc1,7.89%
18,c1ccc(-c2ccccc2OCCNCCN2CCOCC2)cc1,24.1%
19,CC(C)(C)NCC(=O)Nc1c2c(nc3ccccc13)N(Cc1ccccc1)CC2,15.5%
20,COc1cc(CN2CCN(Cc3ccc(C)cc3)CC2)c([N+](=O)[O-])cc1OC,13.5%
21,O=S(=O)(c1ccc(Br)cc1Cl)N1CCN(CCc2ccncc2)CC1,16.2%
22,Cc1nc(NC(=O)c2cc(Br)ccc2Cl)sc1C,12.2%
23,O=C(CNCc1cccnc1)Nc1ccc(C(=O)N2CCCCC2)cc1,8.3%
24,Cc1cccnc1NC(=O)CSc1nnc(COc2ccc(C(C)C)cc2)n1C,9.54%

# From PubChem BioAssay AID1259376 (The Scripps Research Institute Molecular Screening Center, 2018)
